A selection: hits, their analogues and other compounds. The true share with any hit is near 4.1%.
FMDV antiviral: High Throughput Screening for Foot and Mouth Disease Virus Antivirals. FMDV antiviral cell-based qHTS. Potency, µM (top dose mostly 57.9 µM), inactives show at the top dose activity change, negative = inhibition, hits mostly inhibitors. hit rate 1.2% among 410,000; calls by dose curve; tested in HEK293T cells; note: read-out not given here; nearly all actives have a fitted effect of over 45% in size
AmpC no deterg: qHTS Inhibitors of AmpC Beta-Lactamase (assay without detergent). P00811. AmpC nitrocefin hydrolysis, absorbance 480 nm, 0.0001% Triton. Potency, µM (series often up to 57.1 µM), for inactives: top-dose activity change, negative = inhibition, usual class: inhibitors. hit rate 0.52% among 330,000. AID 485341, 2010;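 note: plate controls were no compound for no effect and no enzyme for full effect; nearly all actives have a fitted effect of over 20% in size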
Target sequence (P00811 whole entry, looked up): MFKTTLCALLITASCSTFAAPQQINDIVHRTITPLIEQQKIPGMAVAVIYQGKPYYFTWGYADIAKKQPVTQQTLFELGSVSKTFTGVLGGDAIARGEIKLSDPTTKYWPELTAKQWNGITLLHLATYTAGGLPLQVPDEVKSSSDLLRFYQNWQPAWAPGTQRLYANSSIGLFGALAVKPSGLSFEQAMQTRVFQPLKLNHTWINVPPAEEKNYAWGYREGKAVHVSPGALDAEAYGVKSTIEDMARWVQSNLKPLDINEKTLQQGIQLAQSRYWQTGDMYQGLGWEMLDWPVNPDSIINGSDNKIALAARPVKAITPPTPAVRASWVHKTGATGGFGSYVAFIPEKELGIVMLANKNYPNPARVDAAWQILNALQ
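20 mM phosphate pH 7.0 + 0.01% (detergent screen) or 0.0001% Triton X-100; 5.3 nM AmpC reagent; cpd preinc 15 min RT; nitrocefin (800 uM stock) to start; A480 q20 s × 4 min; Activity was normalised to no-enzyme and no-compound control wells.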
AMA1-RON2 inh: qHTS for Inhibitors of AMA1-RON; Towards Development of Antimalarial Drug Lead: Primary Screen. hit rate 0.2% among 360,000. Plasmodium falciparum AMA1 (3D7) - RON2 peptide interaction. Potency, µM (series often up to 58.2 µM), inactives show at the top dose activity change, negative = inhibition, usual class: inhibitors. AlphaScreen AMA1-biotinylated RON2 peptide binding;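 note: 0% = vehicle wells and -100% = peptide control; nearly all actives have a fitted effect of over 45% in size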
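AMA1 (3D7) with his tag at 25 nM final met compounds first, then biotinylated RON2 peptide at 25 nM; detection used donor plus acceptor beads, 10 µg/mL apiece, read by AlphaScreen after 30 min at room temperature.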
AmpC detergent: qHTS Inhibitors of AmpC Beta-Lactamase (assay with detergent); hit rate 0.041% among 370,000; AmpC hydrolysis of nitrocefin, absorbance 480 nm, 0.01% Triton; Potency, µM (titrated, usually from 114 µM), for inactives: at the highest dose activity change, negative = inhibition, hits mostly inhibitors; P00811;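 note: 0% = no-compound wells and -100% = no-enzyme wells; nearly all actives have a fitted effect of over 25% in size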
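AmpC (5.3 nM in the dispensed reagent) in 20 mM phosphate pH 7.0 with 0.01% (detergent screen) or 0.0001% Triton X-100 was preincubated with compounds for 15 min at room temperature. Nitrocefin was then added from an 800 uM solution, and hydrolysis was followed at 480 nm.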
Sm TGR inh: qHTS Assay for the Inhibitors of Schistosoma Mansoni Peroxiredoxins; Potency, µM (top dose mostly 114 µM), for inactives: at the top dose activity change, negative = inhibition, actives largely listed as inhibitors; AID 485364, 2010; Schistosoma mansoni thioredoxin glutathione reductase (TGR), Q962Y6; purified TGR, DTNB reduction, TNB absorbance 405 nm; hit rate 3% among 360,000; note: nearly all actives have a fitted effect of over 60% in size
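TGR 20 nM + NADPH 100 uM (dispensed conc.), cpd preinc 15 min RT; start with NADPH (500 uM addition) then DTNB (15 mM addition). Kinetic TNB absorbance, 405 nm filter. Four-parameter Hill fit across titration.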
Active calls of the source: *; ? = inconclusive; . = not tested or not shown; [ ] = remark or other dose. Unless noted, calls come from the whole dose curve; as a rule, active = well fitted curve in the direction sought with a large enough effect; inconclusive = small, poorly fitted or top-dose-only effect, or another doubt; inactive = no such curve, though single readings can be large; an effect the other way counts as inactive or inconclusive. Unless noted, % is set by controls: 0 for no effect and ±100 for the full control effect; potency is the fitted concentration of half-maximal effect.

SMILES	FMDV antiviral	AmpC no deterg	AMA1-RON2 inh	AmpC detergent	Sm TGR inh
CC(=O)N1CCC[C@H]1C(=O)NCC1Cc2cc(-c3cccc(OC(F)(F)F)c3)ccc2O1 (some centres undefined)	-7.3%	.	.	.	.
Nc1nc(N2CCN(C(=O)c3ccco3)CC2)nc2ccccc12	20.6%	-27.6%	-8.1%	-8.4%	-6.8%
COCCNc1nc(NCc2cccc(OC)c2OC)c2sccc2n1	?	.	-1.2%	.	.
Cc1ccc(CNC(=O)c2ccc(CSCc3ccccc3Cl)o2)cc1	0.9%	.	.	-2.1%	0.6%
CN(C)C1(CNC(=O)COc2ccc([N+](=O)[O-])cc2)CCCCC1	22.0%	.	.	-9.0%	-9.4%
O=C(O)c1ccc(N2CCc3ccccc32)c([N+](=O)[O-])c1	-14.9%	-29.9%	-2.7%	-15.5%	3.1%
COC(=O)c1cc(=O)n(Cc2ccc(F)cc2)c(=Nc2ccccc2)s1	?	-10.7%	-19.0%	-6.4%	7.1%
COc1cccc(NC(=O)CSc2c3c(nc4ccccc24)CCCC3)c1	31.6µM*	-28.2%	-1.4%	?	-23.9%
CC(C)C[C@@H]1NC(=O)[C@H](Cc2ccc(O)cc2)NC(=O)c2cc([N+](=O)[O-])cc(I)c2NCCC[C@@H](C(N)=O)NC1=O	-6.0%	3.98µM*	-1.0%	?	-17.3%
Cc1oc(-c2ccc(Cl)cc2)nc1Cn1c(=O)cc(C)c2c(C)nn(-c3ccccc3)c21	-8.6%	.	.	15.7%	1.8%
Cc1nn2c(=O)cc(COC(=O)c3ccc(NC(=O)c4cccc(Br)c4)cc3)nc2s1	17.8µM*	.	.	-3.3%	-1.4%
O=C(Nc1ccc(Cl)cc1C(=O)NCc1cccnc1)c1ccco1	-17.2%	-22.3%	-2.0%	2.7%	8.1%
CCOC(=O)C1CCN(Cc2ccc(O)c3ncccc23)CC1	-26.3%	-13.3%	9.47µM*	-7.3%	2.82µM*
COc1cccc(C(=O)NC(=S)Nc2cccnc2)c1	14.3%	-17.6%	49.0%	-14.9%	56.2µM*
COc1cccc(OC)c1Nc1nc(C)nc2c1nnn2Cc1ccccc1Cl	-13.6%	-3.5%	-0.3%	2.9%	0.0%
COCCNc1nc(NCc2ccccc2F)c2sccc2n1	?	.	-6.9%	.	.
CC(=O)Nc1ccc(NC(=O)CCc2ccc(C)o2)cc1	1.6%	-14.9%	-5.5%	-2.4%	-2.5%
CCSc1nc(-c2ccccc2)c(C#N)c(=O)[nH]1	.	2.24µM*	5.3%	-1.5%	22.2%
CCc1cc2ccccc2nc1SCC(=O)Nc1cc(OC)c(OC)cc1C(=O)O	0.0%	8.91µM*	13.2%	0.1%	6.4%
COc1ccccc1Cc1c(-c2ccco2)nc2c(C)cc(Br)cn12	14.1µM*	.	-20.8%	.	.
COc1ccc2c(c1)c1c(c(=O)n(Cc3ccccc3)c(=O)n1CC(=O)Nc1ccccc1F)n2C	-4.3%	.	.	1.0%	-1.6%
Cc1cccc(C2=NCC(=O)N(CC(=O)NCc3ccco3)c3sc4c(c32)CCCC4)c1	?	73.9%	-16.2%	1.6%	17.8µM*
Cc1cc(/C=C2\C(=O)NC(=O)N(c3ccccc3)C2=O)c(C)n1-c1ccc(C(=O)O)c(Cl)c1	-8.1%	-38.6%	1.6%	?	28.2µM*
O=C(c1ccc(S(=O)(=O)c2ccccc2Cl)c([N+](=O)[O-])c1)N1CCN(Cc2ccccc2)CC1	11.2µM*	87.7%	-28.4%	-2.0%	?
O=c1c2ccccc2nc(N2CCN(c3cccc(Cl)c3)CC2)n1-c1ccccc1	?	.	.	-0.9%	2.2%
SMILES	FMDV antiviral	AmpC no deterg	AMA1-RON2 inh	AmpC detergent	Sm TGR inh
COc1ccc(C(=O)n2nnc3ccccc32)cc1OC	-23.1%	-33.6%	6.2%	-16.5%	6.31µM*
COc1cc(OC)c(NC(=O)CCc2nc(C3=CCN(Cc4cccc(Cl)c4)CC3)no2)cc1Cl	-6.9%	.	.	16.9%	6.1%
CCOc1ccc(N2CC(C(=O)NCC(=O)Nc3ccc(F)c(F)c3F)CC2=O)cc1 (centres undefined)	8.4%	-38.9%	0.0%	?	31.6µM*
COc1ccc(F)cc1S(=O)(=O)NCCc1c(C)[nH]c2c(Cl)cccc12	28.6%	.	.	-1.8%	-4.1%
CC1=CC(=O)C=C(C)C1=NOc1ccccc1[N+](=O)[O-]	-3.0%	-3.2%	1.6%	?	28.2µM*
CCOC(=O)c1cnc2c(OC)cccc2c1N1CCN(c2ccccn2)CC1	31.6µM*	122.0%	-14.9%	?	14.9%
Cc1c(C(=O)N2CC3CCC2C3)sc2ncnc(NCc3ccco3)c12 (centres undefined)	-9.5%	.	.	.	.
Cc1[nH]c2ccccc2c1C(c1ccncc1)N1CCN(c2ccccc2F)CC1 (centres undefined)	?	28.5%	-16.9%	?	3.55µM*
COc1ccccc1N1C(=O)C2CC(C)=C(C)CC2C1=O (centres undefined)	.	-18.8%	-3.9%	-4.5%	10.0%
COc1ccc(S(=O)(=O)NCCc2sc(-c3cccnc3)nc2C)cc1OC	36.8%	.	.	-3.9%	-0.7%
COc1ccc(N2CCN(c3oc(COc4ccc(Cl)cc4Cl)nc3C#N)CC2)cc1	0.1%	-18.9%	25.1µM*	?	0.0%
CCC(CC)c1nn2c(=O)cc(COc3ccc(NC(=O)c4ccc(Cl)cc4)cc3)nc2s1	-9.6%	.	.	0.7%	-0.2%
COc1ccccc1OCc1ccc(C(=O)Nc2ccncc2)o1	14.1µM*	-7.7%	2.7%	-12.6%	9.2%
Cc1ccc(Cl)cc1N1CCN(C(=O)c2ccc3nc(N4CCC(C)CC4)sc3c2)CC1	?	.	.	1.9%	-3.5%
O=C(COc1ccc(F)cc1)Nc1ccc2nc(SCc3ccccc3)sc2c1	-12.1%	.	.	2.0%	0.4%
Cc1ccccc1NC(=O)CSc1cn(CC(=O)N(C(C)C)C(C)C)c2ccccc12	-14.3%	.	.	6.8%	0.7%
COc1ccc(N2C(=O)/C(=C/c3ccc(OC)c(OC)c3)C(=O)NC2=S)cc1	-16.1%	-29.9%	27.1%	-14.6%	10µM*
O=C(C1CC1)N1CCc2cc(Br)cc(S(=O)(=O)Nc3ccc(C(F)(F)F)cc3)c21	-11.4%	.	.	6.0%	16.5%
CCOC(=O)C1CCCN(c2c(NCCN3CCCCC3C)c(=O)c2=O)C1 (centres undefined)	-4.0%	3.55µM*	-1.7%	?	0.4%
CC(=O)N1c2ccc(S(=O)(=O)NCC3CCC(C(=O)Nc4ccc(F)cc4)CC3)cc2CC1C (centres undefined)	35.5µM*	.	.	3.0%	8.4%
Cc1ccc(Cc2c(C)nn(-c3nc(C)c(C(=O)N4CCCCC4C)s3)c2C)cc1 (centres undefined)	2.0%	.	.	3.9%	-0.9%
